Measured values from PubChem BioAssay AID429 (Emory University Molecular Libraries Screening Center, 2006).
About 220 (0.34%) of roughly 64,000 compounds were called active. The list comes from a sample in which actives are over-represented; it also holds similar structures and randomly drawn compounds. Unmarked numbers belong to inactive results.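 How the source made its calls: active means inhibition above 50%; inactive means the rest.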

The compounds below were run against Heat shock protein HSP 90-alpha (Homo sapiens) (UniProt P07900) (assay: tumor Hsp90 inhibitors, primary screen, cell lysate, fluorescence polarization, NCI-N417 lysate (AID 429;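 further: 0% = tracer plus lysate wells and 100% = tracer alone without lysate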)). Settings: NCI-N417 lysate Hsp90, Cy3B-geldanamycin FP displacement; at 30 µM; hits give high values.
Compound `CN(C)c1cc(N)c2ccccc2n1` (tested in a mixture with another compound) has an inhibition of -9.07%. In the case of `CC1CCCN(C(=O)c2ccc3c(c2)C(=O)N(CCC2=CCCCC2)C3=O)C1` (stereo not drawn), the inhibition is reported as -1.14%. `C=CCn1c(N)c(C(=O)OCC(C)C)c2nc3ccccc3nc21` was tested, and the inhibition was 65.5% (active). With `CN(c1ccccc1)c1ccc(/C=c2\s/c(=C(/C#N)C(=O)C(C)(C)C)n(Cc3ccco3)c2=O)cc1` the inhibition was 50.6% (active). For `CC(=O)/C(C)=N/O`, the inhibition was 5.45%. With `C[C@H](NC(=O)NCCc1ccccc1)C(=O)O` the inhibition was 1.74%. Work on `CCCOC(=O)Cc1c(O)c2ccccc2[nH]c1=O` yielded an inhibition of 1.56%. With `CCC(Sc1nncn1C)C(=O)Nc1nnc(-c2ccc(Cl)cc2)s1` (stereo not drawn) the inhibition was -2.78%. For `COC(=O)[C@@H](NC(=O)NCc1cccc(OC)c1)C(C)C`, the inhibition was -1.26%. For `Cc1cc(Cl)c(S(=O)(=O)NCC2CCCO2)cc1OCC(N)=O` (stereo not drawn), the inhibition was -4.41%. `COc1ccc(CNC2CCCCC2)cc1` gave an inhibition of -2.8%. In the case of `Cc1ccc(C(c2sc3nc(C)nn3c2O)N2CCN(c3ccc(F)cc3)CC2)cc1` (stereo not drawn), the inhibition is reported as 2.37%. Work on `Cc1cc(C(F)(F)F)n2ncc(-c3ccccc3)c2n1` yielded an inhibition of -3.41%. `O=S1(=O)CCN2C(=N1)SC1=C2CCN(Cc2ccccc2)C1` gave an inhibition of 1.02%. With `Cc1nn(-c2ccccc2)c(CC(C)(C)C(=O)O)c1C(=O)O` the inhibition was 0.74%. Compound `CCOc1ccccc1C1CC(c2ccccc2)Nc2nc(N)nn21` (stereo not drawn) has an inhibition of 0.5%. Compound `Oc1ccc(Cl)cc1/C=N/c1nc2ccccc2[nH]1` has an inhibition of 1.09%. Compound `O=C(CCC(=O)OCC(F)(F)C(F)F)NCc1ccccc1` has an inhibition of -3.91%. Work on `O=C(NCCCN1CCN(Cc2ccccc2)CC1)C1CCN(S(=O)(=O)N2CCCC2)CC1` yielded an inhibition of -1.77%. With `CCC1(C)CC(=O)NC1=O` (stereo not drawn) the inhibition was 0.1%. With `C#CCCCNc1cc(OC)cc2cccnc12` the inhibition was -1.17%. `CCCc1nc2ccccc2c(=O)n1NC(=O)c1c(O)c2ccccc2[nH]c1=O` showed an inhibition of -3.13%. In the case of `O=C(O)CCC(=O)NCc1ccc2[nH]c3c(c2c1)CCCC3`, the inhibition is reported as 62.8% (active). Work on `O=C(Nc1nccs1)C1CCCN1S(=O)(=O)c1cccc2cccnc12` (stereo not drawn) yielded an inhibition of -1.15%. Work on `COc1ccc(C2CC(c3ccc(C)cc3)Nc3ncnn32)cc1` (stereo not drawn) yielded an inhibition of -1.24%. `COc1ccc(Cn2cccc(NC(=O)Nc3ccc(C#N)cc3)c2=O)cc1` showed an inhibition of -1.69%. `CC(=O)N1CCC(C(=O)Nc2nc(-c3ccccc3)ns2)CC1` was tested, and the inhibition was -2.79%. `CCc1ccc(N(CC)c2ncnc3nc[nH]c23)cc1` was tested, and the inhibition was -2.13%.
